Data reported in PubChem BioAssay (Tox21).
Where “and” joins values, the source holds several entries; their conditions need not be identical. Identical values can stand only once. Records with an inconclusive call do not appear. Where a call stands in place of a potency, no number is given. Calls of active or inactive are those of the source. Unless noted, the call rests on the fitted dose curve; in most records, active means well fitted curve in the direction sought with a large enough effect in the repeat runs; inconclusive means weak or mixed curves; inactive means no such curve, though single readings can be large; an effect the other way counts as inactive or inconclusive.

Tests used:
[1] = qHTS assay to identify small molecule antagonists of the peroxisome proliferator-activated receptor delta (PPARd) signaling pathway - cell viability counter screen (AID 743213); settings: PPARd-bla HEK293H viability, CellTiter-Glo luminescence, 17 h; series mostly up to 62 µM; further: nearly all actives have a fitted effect of over 50% in size; further: potency means the concentration at half of the fitted maximal effect
Summary of the method: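 Agonist-stimulated (L165041, 300 nM final) HEK293H PPARd UAS-bla cells are exposed to compounds for 17 h at 37 C, and ATP-based luminescence (CellTiter-Glo) from the same wells reports cytotoxicity.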

[2] = qHTS assay to identify small molecule antagonists of the farnesoid-X-receptor (FXR) signaling pathway - cell viability counter screen (AID 743221; active means well fitted cell-killing curve with a large enough effect in the repeat runs, not every such curve was filed as active; further: nearly all actives have a fitted effect of over 50% in size; further: potency means the concentration at half of the fitted maximal effect); settings: FXR-bla HEK293T viability, CellTiter-Glo luminescence, 16 h; series mostly up to 62.6 µM
Summary of the method: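 FXR-UAS-bla HEK 293T cells were treated with test compounds plus chenodeoxycholic acid (50 uM final) for 16 h at 37 C. Cell viability in the same wells was then read as CellTiter-Glo luminescence after 30 min at room temperature.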

[3] = qHTS assay to identify small molecule agonists of the vitamin D receptor (VDR) signaling pathway - cell viability counter screen (AID 743224); settings: VDR-bla HEK293T viability, CellTiter-Glo luminescence, 16 h; series mostly up to 62.6 µM; further: nearly all actives have a fitted effect of over 50% in size; further: potency means the concentration at half of the fitted maximal effect
Summary of the method: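 Counter screen run in the same wells as the VDR-bla reporter assay: CellTiter-Glo luminescence, 30 min at room temperature, after 16 h compound treatment at 37C of cells pre-plated for 4 h.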

[4] = target: Vitamin D3 receptor (Homo sapiens) (UniProt P11473); experiment: qHTS assay to identify small molecule agonists of the vitamin D receptor (VDR) signaling pathway (AID 743222; calls by dose curve); settings: HEK293T VDR-UAS-bla, beta-lactamase FRET ratio, 16 h; series mostly up to 63.5 µM
Summary of the method: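 Agonist mode, beta-lactamase reporter: fluorescence from LiveBLAzer B/G FRET substrate (2 h, room temperature) read after 16 h compound treatment at 37 C of VDR-bla cells, which were pre-incubated 4 h after seeding.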

[5] = target: Peroxisome proliferator-activated receptor delta (Homo sapiens) (UniProt Q03181); experiment: qHTS assay to identify small molecule antagonists of the peroxisome proliferator-activated receptor delta (PPARd) signaling pathway (AID 743215; active means well fitted inhibition curve with a large enough effect in the signal ratio in the repeat runs, not every such curve was filed as active; the % refers to the signal ratio; further: potency means the concentration at half of the fitted maximal effect); settings: HEK293H PPARd-UAS-bla, beta-lactamase FRET ratio, antagonist, 17 h; series mostly up to 62 µM
Summary of the method: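 Agonist L165041 (300 nM final) added with compound to PPARd-bla HEK293H UAS-bla reporter cells; 17 h incubation at 37 C. Read-out: LiveBLAzer FRET substrate, 2 h at room temperature, fluorescence intensity.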

[6] = target: Vitamin D3 receptor (Homo sapiens) (UniProt P11473); experiment: qHTS assay to identify small molecule antagonists of the vitamin D receptor (VDR) signaling pathway (AID 743223; active means well fitted inhibition curve with a large enough effect in the signal ratio in the repeat runs, not every such curve was filed as active; the % refers to the signal ratio; further: potency means the concentration at half of the fitted maximal effect); settings: VDR-UAS-bla HEK293T, beta-lactamase FRET ratio, 16 h; series mostly up to 61 µM
Summary of the method: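 VDR-bla cells were plated, incubated 4 h at 37C, then given compound and 1alpha,25-dihydroxyvitamin D3 (3 nM final). After 16 h at 37C, LiveBLAzer B/G FRET substrate was added for 2 h at room temperature and fluorescence read.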

[7] = qHTS assay to identify small molecule agonists of the farnesoid-X-receptor (FXR) signaling pathway - cell viability counter screen (AID 743218); settings: FXR-bla HEK293T viability, CellTiter-Glo luminescence, 16 h; series mostly up to 62.6 µM; further: nearly all actives have a fitted effect of over 45% in size; further: potency means the concentration at half of the fitted maximal effect
Summary of the method: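 Viability counter screen in the same wells: CellTiter-Glo luminescence, 30 min room-temperature incubation, measured after the beta-lactamase read. Cells were GeneBLAzer FXR-UAS-bla HEK 293T, compound-treated 16 h at 37C.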

[8] = target: Bile acid receptor (Homo sapiens) (UniProt Q96RI1); experiment: qHTS assay to identify small molecule agonists of the farnesoid-X-receptor (FXR) signaling pathway (AID 743220; active means well fitted activation curve with a large enough effect in the signal ratio in the repeat runs, not every such curve was filed as active; the % refers to the signal ratio); settings: HEK293T FXR-UAS-bla, beta-lactamase FRET ratio, 16 h; series mostly up to 62.6 µM
Summary of the method: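 FXR-UAS-bla HEK 293T cells carrying a UAS-driven beta-lactamase reporter were plated for 5 h at 37C/5% CO2, then exposed to DMSO-dissolved Tox21 10K compounds for 16 h at 37C. A LiveBLAzer B/G FRET substrate was loaded for 2 h at room temperature before fluorescence reading.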

[9] = target: Bile acid receptor (Homo sapiens) (UniProt Q96RI1); experiment: qHTS assay to identify small molecule antagonists of the farnesoid-X-receptor (FXR) signaling pathway (AID 743217; active means well fitted inhibition curve with a large enough effect in the signal ratio in the repeat runs, not every such curve was filed as active; the % refers to the signal ratio); settings: HEK293T FXR-UAS-bla, beta-lactamase ratio, CDCA-stimulated, 16 h; series mostly up to 62.6 µM
Summary of the method: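 Antagonist mode: chenodeoxycholic acid at 50 uM final stimulates a UAS-driven beta-lactamase reporter in HEK 293T FXR-bla cells during 16 h, 37C compound exposure. Read-out is FRET substrate fluorescence after 2 h at room temperature.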

Sequence of Peroxisome proliferator-activated receptor delta (Homo sapiens) (Q03181 whole entry, looked up): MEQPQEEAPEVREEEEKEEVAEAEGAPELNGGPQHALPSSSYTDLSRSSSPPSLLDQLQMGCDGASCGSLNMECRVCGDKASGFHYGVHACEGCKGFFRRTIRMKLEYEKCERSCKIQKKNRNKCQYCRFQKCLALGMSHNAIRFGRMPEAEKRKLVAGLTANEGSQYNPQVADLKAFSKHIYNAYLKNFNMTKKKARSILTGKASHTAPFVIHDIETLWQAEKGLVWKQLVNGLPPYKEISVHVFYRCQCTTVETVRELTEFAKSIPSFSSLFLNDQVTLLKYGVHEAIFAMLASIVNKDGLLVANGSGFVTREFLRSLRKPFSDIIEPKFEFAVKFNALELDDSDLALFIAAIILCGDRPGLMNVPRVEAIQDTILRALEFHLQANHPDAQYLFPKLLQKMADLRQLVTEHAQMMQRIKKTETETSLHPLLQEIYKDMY
Sequence of Vitamin D3 receptor (Homo sapiens) (P11473 whole entry, looked up): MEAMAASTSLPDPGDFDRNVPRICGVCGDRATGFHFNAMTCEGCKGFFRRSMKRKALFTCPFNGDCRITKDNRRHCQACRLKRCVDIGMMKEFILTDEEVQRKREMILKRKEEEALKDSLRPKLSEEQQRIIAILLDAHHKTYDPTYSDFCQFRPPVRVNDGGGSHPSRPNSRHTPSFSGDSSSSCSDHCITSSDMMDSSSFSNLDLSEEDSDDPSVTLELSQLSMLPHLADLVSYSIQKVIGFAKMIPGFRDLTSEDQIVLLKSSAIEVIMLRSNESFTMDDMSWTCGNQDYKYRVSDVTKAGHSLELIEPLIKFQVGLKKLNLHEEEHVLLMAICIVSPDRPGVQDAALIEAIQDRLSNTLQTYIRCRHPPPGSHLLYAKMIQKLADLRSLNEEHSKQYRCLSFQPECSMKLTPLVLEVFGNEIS
Sequence of Bile acid receptor (Homo sapiens) (Q96RI1 whole entry, looked up): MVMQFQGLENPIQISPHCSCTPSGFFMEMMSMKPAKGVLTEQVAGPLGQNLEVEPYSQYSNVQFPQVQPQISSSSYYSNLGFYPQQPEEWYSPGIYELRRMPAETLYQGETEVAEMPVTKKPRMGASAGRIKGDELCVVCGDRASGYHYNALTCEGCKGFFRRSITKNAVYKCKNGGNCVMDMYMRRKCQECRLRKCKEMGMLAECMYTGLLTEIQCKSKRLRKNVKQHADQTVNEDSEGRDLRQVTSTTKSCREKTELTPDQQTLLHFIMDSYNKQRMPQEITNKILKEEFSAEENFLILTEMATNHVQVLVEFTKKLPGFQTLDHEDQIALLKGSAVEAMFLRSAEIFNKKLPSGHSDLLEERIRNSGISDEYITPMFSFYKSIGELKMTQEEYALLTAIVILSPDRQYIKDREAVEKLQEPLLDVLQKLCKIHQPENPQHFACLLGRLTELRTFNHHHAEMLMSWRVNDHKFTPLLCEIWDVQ

Q: What does the source list for `Cc1cc(SCc2sc(-c3ccc(C(F)(F)F)c(F)c3)nc2C)ccc1OCC(=O)O`?
A: Potency [1]: 12.3 µM (active); Potency [2]: inactive; Potency [3]: 49 µM (active)

Q: With `CSCCCN=C=S` as the compound, how does the Potency [1] read?
A: Its Potency is “inactive”.

Q: And the Potency [2]?
A: The Potency was “inactive”.

Q: And the Potency [4]?
A: The Potency was “inactive”.

Q: Which Potency [5] does the source give for `c1ccc2c(c1)OCC(C1=NCCN1)O2` (centres undefined) here?
A: The Potency was 23.7 µM (active).

Q: What about the Potency [4] of the same compound?
A: The Potency was “inactive”.

Q: And the Potency [6]?
A: Its Potency is 16.9 µM (active).

Q: What about the Potency [3] of the same compound?
A: The Potency was “inactive”.

Q: Which Potency [1] does the source give for `Clc1ccc(CSC(Cn2ccnc2)c2ccc(Cl)cc2Cl)cc1` (centres undefined) here?
A: Its Potency is 33.5 µM (active).

Q: What about the Potency [2] of the same compound?
A: The Potency was 23.7 µM (active).

Q: What about the Potency [4] of the same compound?
A: Its Potency is “inactive”.

Q: And the Potency [3]?
A: The Potency was 29.8 µM (active).

Q: Which Potency [5] does the source give for `Cc1cc(N=Nc2ccccc2C)ccc1N` here?
A: Its Potency is “inactive”.

Q: And the Potency [7]?
A: Its Potency is “inactive”.

Q: What about the outcome [8] of the same compound?
A: Its outcome is “inactive”.

Q: What about the Potency [2] of the same compound?
A: Its Potency is “inactive”.

Q: Which Potency [5] does the source give for `Oc1c(Cl)c(Cl)cc(Cl)c1Cl` here?
A: Its Potency is “inactive”.

Q: Which Potency [7] does the source give for `CC1CCC(C(C)C)C(OC(=O)c2ccccc2N)C1` (centres undefined) here?
A: The Potency was 60.8 µM (active).

Q: And the outcome [8]?
A: Its outcome is “inactive”.

Q: Which Potency [5] does the source give for `Cn1cc(C2=C(c3cn(C4CCN(Cc5ccccn5)CC4)c4ccccc34)C(=O)NC2=O)c2ccccc21` here?
A: The Potency was “inactive”.

Q: What about the Potency [7] of the same compound?
A: The Potency was 16.8 µM (active).

Q: What about the outcome [8] of the same compound?
A: The outcome was “inactive”.

Q: What about the Potency [2] of the same compound?
A: Its Potency is “inactive”.

Q: What about the Potency [6] of the same compound?
A: The Potency was “inactive”.

Q: What about the Potency [3] of the same compound?
A: The Potency was “inactive”.

Q: Which Potency [5] does the source give for `CC(C)CCCCCCCOP(=O)(Oc1ccccc1)Oc1ccccc1` here?
A: The Potency was “inactive”.

Q: And the Potency [2]?
A: Its Potency is “inactive”.

Q: What about the Potency [3] of the same compound?
A: The Potency was “inactive”.

Q: For `O=c1ssc(Cl)c1Cl`, which Potency [9] is on record?
A: The Potency was “inactive”.

Q: And the outcome [8]?
A: The outcome was “inactive”.

Q: What about the Potency [2] of the same compound?
A: The Potency was “inactive”.

Q: And the Potency [4]?
A: Its Potency is “inactive”.

Q: Which Potency [9] does the source give for `CC(=O)C(Cl)(Cl)Cl` here?
A: The Potency was “inactive”.

Q: What about the Potency [7] of the same compound?
A: The Potency was “inactive”.

Q: What about the Potency [2] of the same compound?
A: Its Potency is “inactive”.

Q: With `C[C@@H]1O[C@@H](O[C@H]2C[C@@H](O)[C@]3(CO)[C@H]4[C@H](O)C[C@]5(C)[C@@H](C6=CC(=O)OC6)CC[C@]5(O)[C@@H]4CC[C@]3(O)C2)[C@H](O)[C@H](O)[C@H]1O` as the compound, how does the Potency [1] read?
A: The Potency was 16.5 nM (active) and 133 nM (active).

Q: What about the Potency [3] of the same compound?
A: Its Potency is 16.5 nM (active) and 75 nM (active).
